Screening data (PubChem)
This excerpt belongs to a sample that is enriched for hits.
HT1080NT lethal: kills 2HG-producing HT-1080-NT fibrosarcoma cells; HT-1080-NT fibrosarcoma viability, CellTiter-Glo ATP luminescence, 48 h; Potency, µM (titrated, usually from 46.1 µM), for the others: at the top dose activity, negative = less viability, hits mostly cytotoxic; actives 1.6% (n = 360,000); AID 686970;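 further: NT is the 2HG producing partner of a matched IDH1 knockdown line; potency means the concentration at half of the fitted maximal effect; 0% = DMSO-treated cells and -100% = media-only wells without cells; nearly all actives have a fitted effect of over 55% in size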
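Compounds were tested in concentration-response format on HT-1080-NT cells for 48 hours at 37 degrees C. Cell viability came from CellTiter-Glo luminescence; curves were classified by r2, response magnitude and activity.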
DT40 TDP1 no CPT: qHTS for Inhibitors of human tyrosyl-DNA phosphodiesterase 1 (TDP1): qHTS in cells in absence of CPT. AID 686978, 2013. actives 15% (n = 420,000). Potency, µM (titrated, usually from 46.2 µM), without a hit: top-dose activity change, negative = growth inhibition, actives largely listed as inhibitors. DT40 Tdp1-/- hTDP1 cells, no CPT, ATP luminescence, 48 h; further: potency means the concentration at half of the fitted maximal effect; nearly all actives have a fitted effect of over 55% in size
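DT40 Tdp1-/-;hTDP1 cells, no CPT (DMSO vehicle only), 400 cells/well; compounds pin-transferred; ≥48 hr, 37 °C; CellTiter-Glo 30 min RT dark, luminescence read.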
IL1B secr inh: inhibitors of inflammasome signaling (IL-1 beta secretion); THP-1 LPS/ATP IL-1B secretion, AlphaLISA, 16 h; stronger effect = lower value; activity change, % at 57.5 µM; actives 4.7% (n = 360,000); AID 743279; in the data active means activity change below about -50%; inconclusive means mostly about -30% to -49%
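Secreted IL-1B measured by AlphaLISA bead assay after 16 h compound exposure of THP-1 cells; compounds (final up to 57.5 uM) added 1 h before LPS (250 ng/mL) and ATP (1.25 mM) stimulation; lower signal means less secretion.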
HT1080 IDH1KD tx: HT-1080 IDH1 knockdown cell toxicity (counter line); HT-1080 IDH1 knockdown viability, ATP luminescence, 48 h; Potency, µM (highest dose often 46.1 µM), without a hit: at the highest dose activity, negative = toxicity, most hits filed as cytotoxic; actives 2% (n = 360,000);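 further: potency means the concentration at half of the fitted maximal effect; 0% = DMSO wells and -100% = cell-free medium wells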
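Knockdown cells (IDH1KD HT-1080) received compounds 2 h after plating at 750 cells/well and were kept 48 h at 37 °C in 5% FBS RPMI. A CellTiter-Glo luminescence read gave % activity for curve fitting.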
TDP1 cell CPT: growth inhibition of DT40 Tdp1-/-;hTDP1 cells with camptothecin (screen for TDP1 inhibitors) | chicken DT40 Tdp1-/-;hTDP1 cells + 20 nM CPT, ATP luminescence, 48 h | Potency, µM (top dose mostly 46.2 µM), without a hit: at the top dose activity change, negative = growth inhibition, hits mostly inhibitors | actives 12% (n = 420,000) | AID 686979; further: potency means the concentration at half of the fitted maximal effect; nearly all actives have a fitted effect of over 55% in size
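Chicken DT40 Tdp1-/- cells stably complemented with human TDP1 were seeded at 400 cells/well in medium containing 20 nM camptothecin, exposed to pin-transferred compounds, and grown at 37 °C for at least 48 hr. Viability was read as ATP luminescence.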
12-LOX inh: blocks human arachidonate 12S-lipoxygenase; purified 12hLO, xylenol orange hydroperoxide absorbance; AID 1671190; actives 1.1% (n = 580,000); P18054; Potency, µM (doses to about 108 µM), for the others: at the top dose activity change, negative = inhibition, most hits filed as inhibitors; further: potency means the concentration at half of the fitted maximal effect
Target sequence (P18054 whole entry, looked up): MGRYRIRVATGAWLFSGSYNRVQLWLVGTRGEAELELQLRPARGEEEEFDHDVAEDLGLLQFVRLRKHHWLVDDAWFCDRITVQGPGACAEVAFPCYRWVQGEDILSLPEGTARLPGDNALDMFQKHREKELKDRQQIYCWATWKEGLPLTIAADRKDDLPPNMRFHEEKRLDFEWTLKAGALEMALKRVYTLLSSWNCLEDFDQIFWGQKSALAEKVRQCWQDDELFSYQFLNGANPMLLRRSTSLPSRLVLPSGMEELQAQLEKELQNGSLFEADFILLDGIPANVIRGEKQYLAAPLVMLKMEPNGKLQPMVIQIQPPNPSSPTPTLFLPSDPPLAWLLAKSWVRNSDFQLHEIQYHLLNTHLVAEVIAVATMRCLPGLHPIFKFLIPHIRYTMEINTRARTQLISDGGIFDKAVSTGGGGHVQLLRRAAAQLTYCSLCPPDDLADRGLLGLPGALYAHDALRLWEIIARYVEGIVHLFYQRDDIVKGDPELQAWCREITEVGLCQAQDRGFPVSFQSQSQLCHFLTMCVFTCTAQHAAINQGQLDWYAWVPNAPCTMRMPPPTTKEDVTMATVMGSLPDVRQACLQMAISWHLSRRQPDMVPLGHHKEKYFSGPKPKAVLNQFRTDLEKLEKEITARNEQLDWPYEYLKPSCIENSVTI
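Purified human 12hLO at 150 nM in 25 mM Hepes, 0.01% Triton X-100, pH 7.0, preincubated 15 min at room temperature with compound. Reaction started with 40 uM arachidonic acid, 30 min at room temperature. Hydroperoxide measured by Fe-xylenol orange, 573/405 nm absorbance ratio.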
Active calls of the source: *; ? = inconclusive; . = no result given; [ ] = another dose, or the depositor's remark. Unless noted, the call rests on the fitted dose curve; in most records, active means well fitted curve in the direction sought with a large enough effect; inconclusive means small, poorly fitted or top-dose-only effect, or another doubt; inactive means no such curve, though single readings can be large; an effect the other way counts as inactive or inconclusive. Unless noted, on the % scale 0 is the no-effect control and ±100 the full control effect.

SMILES	HT1080NT lethal	DT40 TDP1 no CPT	IL1B secr inh	HT1080 IDH1KD tx	TDP1 cell CPT	12-LOX inh
Cc1ccc(Cn2c(SCC(C)C)nc3c2c(=O)n(C)c(=O)n3C)cc1	-0.7%	25.9µM*	-27.6	-6.2%	25.9µM*	-11.8%
Cc1ccc(C)c(OC(=O)c2ccccc2F)c1	.	.	.	.	.	-0.2%
CC(C)COc1cccc(C(=O)Nc2ccc(S(=O)(=O)N3CCOCC3)cc2)c1	?	?	-25.5	23.7%	?	2.6%
O=C(NC(CC1=CCCCC1)c1ccccc1)C(F)(F)F (stereo not drawn)	.	.	.	.	.	1.0%
O=C(NCc1ccccc1Cl)c1ccc(CS(=O)(=O)c2ccc(Br)cc2)o1	.	13µM*	.	.	23.1µM*	?
O=C(Cn1cccc1-c1nc(-c2ccc(Cl)cc2)no1)N1CCc2ccccc21	.	.	.	.	.	15.6%
COC[C@@H]1CN(c2ncccn2)C[C@H]1C(=O)N1CCOCC1	.	.	.	.	.	42.3%
COc1ccc(Cl)cc1N1C(=O)CN(Cc2cc(OC)c(OC)c(OC)c2)C1=S	-1.9%	8.2µM*	-1.5	6.6%	14.6µM*	?
CCSc1nc2c(c(=O)n(C)c(=O)n2C)n1Cc1ccc(Cl)cc1	-1.8%	18.4µM*	0.0	0.1%	20.6µM*	0.0%
Cc1ccc(CN2CCCn3nc(C(=O)NCc4ccc(N(C)C)cc4)cc3C2=O)cc1	.	13µM*	.	.	?	5.2%
CN1CCN(c2cc(C(=O)O)c3cc(NC(=O)c4ccc(Cl)cc4)ccc3n2)CC1	.	.	.	.	.	-81.5%
Cc1cc(C)cc(-n2c(C)cc(/C=N/NC(=O)c3cccc([N+](=O)[O-])c3C)c2C)c1	?	25.9µM*	-8.7	?	?	-0.6%
O=C(OCC1CCC=CO1)C1CCC=CO1 (stereo not drawn)	-2.2%	4.1%	-1.4	-3.0%	0.2%	9.3%
CC(C)(C)NC(=S)N/N=C/c1cccnc1	21.9%	25.9µM*	-1.4	8.3%	14.6µM*	?
CCC(C)Oc1ccc(C(=O)Nc2ccc(CN3CCOCC3)cc2)cc1 (stereo not drawn)	?	14.6µM*	?	-29.6%	20.6µM*	?
COc1ccc(-c2nc(-c3ccccc3)nc(N3CCN(C)CC3)c2C#N)cc1	4.5%	?	-20.6	0.0%	?	-12.0%
CC(C)(C)C(=O)c1cn(CC(=O)NCc2ccc3c(c2)OCO3)c2ccccc12	-13.2%	23.1µM*	-20.6	-16.9%	?	-7.0%
Cc1ccccc1C(=O)N1CCC(C(=O)Nc2ccc(F)cc2)CC1	4.4%	-4.9%	-14.9	8.3%	-8.0%	-0.8%
CCCCCOc1ccc(C(=O)CCN2CCOCC2)cc1	?	8.2µM*	-18.3	?	5.8µM*	?
CCc1ccc(/C(C)=N/NS(=O)(=O)c2ccc(OC)cc2)s1	2.8%	-6.5%	34.7	-1.8%	-23.5%	-11.6%
NC(=O)CN1CC2(CCC1=O)CCN(CC1CCCCO1)CC2 (stereo not drawn)	.	.	.	.	.	7.2%
CC(=O)c1cccc(N2C(=O)[C@@H]3C[C@@H](NC(=O)c4ccncc4)CCN3C2=O)c1	.	.	.	.	.	-20.2%[176 µM]
COc1ccc(N2C(=O)CN(Cc3cc(OC)c(OC)c(OC)c3)C2=S)cc1	-2.1%	23.1µM*	8.2	-23.0%	16.4µM*	-8.2%
CC(C)NC(=O)[C@@H]1C[C@@H](NC(=O)c2cnc3c(O)cccn3c2=O)CN1C	.	.	.	.	.	52.0%
Cc1ccccc1-n1c2nc(=O)[nH]c(=O)c-2cc2c(Cl)cccc21	.	0.517µM*	.	.	0.82µM*	?
SMILES	HT1080NT lethal	DT40 TDP1 no CPT	IL1B secr inh	HT1080 IDH1KD tx	TDP1 cell CPT	12-LOX inh
Nc1nc(Nc2ccc(Cl)cc2)nc2ccccc12	-11.3%	5.8µM*	-119.3*	-14.4%	7.31µM*	-41.5%
CC1(C(=O)O)CC(C)(C(=O)O)CC(C)(C(=O)O)C1 (stereo not drawn)	19.1%	1.4%	20.5	2.2%	-5.7%	261.1%
O=C(C(=O)c1cc(Br)ccc1O)c1cc(Br)ccc1O	3.66µM*	23.1µM*	-83.6*	2.91µM*	?	?
Cc1cc(OCC(=O)Nc2sc3c(c2C#N)CC(C)(C)NC3(C)C)c(C(C)C)cc1Cl	-3.2%	16.4µM*	7.2	-3.1%	?	33.2%
Cc1ccc(N2C(=O)c3oc4ccccc4c(=O)c3C2c2cccc(O)c2)nc1 (stereo not drawn)	-8.3%	?	-11.2	-6.6%	20.6µM*	-2.7%[57.4 µM]
CCC(=O)Oc1c(Sc2ccc(Cl)cc2)c(C)nn1C(C)(C)C	.	-28.6%	.	.	?	?
CCc1ccccc1NC(=S)NCCSc1ccc(Cl)cc1	-18.9%	?	-97.6*	?	?	50.1µM*
CC(=O)Nc1ccc(NC(=O)C2Cc3c(-c4cccc(C(C)=O)c4)ccnc3O2)cc1 (stereo not drawn)	-1.1%	-19.4%	30.4	-0.7%	2.5%	-3.5%
CN(c1ccccc1)S(=O)(=O)c1cc(C(=O)OCC(=O)c2c(N)n(C)c(=O)n(C)c2=O)ccc1Cl	-7.7%	?	21.3	-1.0%	25.9µM*	-11.6%
CCc1ccc(S(=O)(=O)Nc2cccn3nc(CC)nc23)cc1	.	.	.	.	.	-20.2%
S=C(NCCc1ccccc1)Nc1ncccn1	-4.0%	-16.7%	-6.4	-8.1%	1.5%	?
Cc1ccc(Oc2ncc(-c3ccc(Cl)cc3)cn2)cc1	25.3%	4.5%	5.9	21.6%	2.7%	0.0%
Cc1ccc(S(=O)(=O)N2CCCCC2)cc1NC(=O)CSc1nnc(C2CC2)n1C1CC1	.	.	.	.	.	-9.3%
COc1ccc(/C=C(\C#N)c2nc(-c3cc4c(ccc5ccccc54)oc3=O)cs2)cc1O	.	3.26µM*	.	.	2.91µM*	0.1%
Cc1ccc(S(=O)(=O)C(CNC(=O)C(C)C)c2cccs2)cc1 (stereo not drawn)	16.0%	13.3%	-0.7	2.1%	-7.3%	-10.3%
CN(CC(=O)Nc1ccccc1N1CCOCC1)S(=O)(=O)c1ccc(Cl)cc1	-5.4%	?	-3.5	9.0%	20.6µM*	27.6%
Cc1ccc2nc(-c3ccc(SCC(=O)Nc4nnc(C)s4)nc3)[nH]c2c1	20.6µM*	14.6µM*	-95.1*	9.2µM*	?	?
